Drawing on PMC7862700, “An all-to-all approach to the identification of sequence-specific readers for epigenetic DNA modifications on cytosine”, this text covers binding signal for 1 sequence.

Common to all, as to experiment: DAPPL (digital affinity profiling via proximity ligation, sequencing); 10 mM Tris-HCl pH 7.5, 50 mM NaCl, 1 mM DTT, 4% glycerol, room temperature, 30 min; GST-TFs on glutathione beads, 16-mer random dsDNA library, 0.1% formaldehyde crosslink after washing; high values mean tight binding
The target of one assay is T1, FLI1 (Homo sapiens, UniProt Q01543 1-452).
T1 sequence: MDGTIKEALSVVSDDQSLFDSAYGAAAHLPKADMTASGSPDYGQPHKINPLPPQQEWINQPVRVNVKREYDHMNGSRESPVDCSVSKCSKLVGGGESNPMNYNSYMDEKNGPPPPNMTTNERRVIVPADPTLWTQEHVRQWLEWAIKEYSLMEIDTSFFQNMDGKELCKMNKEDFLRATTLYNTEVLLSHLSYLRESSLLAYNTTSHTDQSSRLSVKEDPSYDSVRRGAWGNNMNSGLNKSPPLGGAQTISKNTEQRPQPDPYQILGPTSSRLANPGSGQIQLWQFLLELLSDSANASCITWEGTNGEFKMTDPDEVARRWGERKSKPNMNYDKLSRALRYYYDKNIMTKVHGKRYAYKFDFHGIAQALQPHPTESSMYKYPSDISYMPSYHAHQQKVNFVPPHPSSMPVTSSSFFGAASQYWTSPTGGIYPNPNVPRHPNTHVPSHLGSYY
The settings on record: protein: recombinant; tags: N-terminal GST; dsDNA, one strand shown. The essentials:
(§1)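 Sequencing on an Illumina NextSeq500 followed washing, crosslinking with 0.1% formaldehyde, proximity ligation (BsaI/T4 ligase, 1 h, 37 °C) and PCR amplification of pools that had been incubated for 30 min at room temperature with 200 nmole of a random double-stranded 16-mer DNA library in Tris/NaCl/DTT/glycerol buffer. Each pool held DNA-barcoded human transcription factors, expressed in yeast as GST fusions and captured on glutathione beads, plus a tag-only sample. Binding signal is a hexamer's read frequency for a factor divided by its frequency in the tag-only sample.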

In the next assay the target is T2, ELK1 (Homo sapiens, UniProt P19419 1-428).
T2 sequence: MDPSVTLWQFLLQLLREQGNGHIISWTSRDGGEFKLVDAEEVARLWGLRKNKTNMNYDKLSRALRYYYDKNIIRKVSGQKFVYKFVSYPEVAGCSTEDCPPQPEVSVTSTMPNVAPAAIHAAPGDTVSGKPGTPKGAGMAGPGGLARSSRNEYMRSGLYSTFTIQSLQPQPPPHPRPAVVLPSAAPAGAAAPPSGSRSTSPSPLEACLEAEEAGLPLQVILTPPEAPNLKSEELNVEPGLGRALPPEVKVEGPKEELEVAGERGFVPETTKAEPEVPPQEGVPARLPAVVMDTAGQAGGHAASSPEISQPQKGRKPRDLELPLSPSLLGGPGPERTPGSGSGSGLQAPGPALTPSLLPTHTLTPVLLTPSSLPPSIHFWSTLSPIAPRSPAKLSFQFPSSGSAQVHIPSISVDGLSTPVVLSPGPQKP
To be noted: protein: recombinant; tags: N-terminal GST; dsDNA, one strand shown. The essentials: as §1

For another assay, the target named is T3, GABPA (Homo sapiens, UniProt Q06546 1-454).
T3 sequence: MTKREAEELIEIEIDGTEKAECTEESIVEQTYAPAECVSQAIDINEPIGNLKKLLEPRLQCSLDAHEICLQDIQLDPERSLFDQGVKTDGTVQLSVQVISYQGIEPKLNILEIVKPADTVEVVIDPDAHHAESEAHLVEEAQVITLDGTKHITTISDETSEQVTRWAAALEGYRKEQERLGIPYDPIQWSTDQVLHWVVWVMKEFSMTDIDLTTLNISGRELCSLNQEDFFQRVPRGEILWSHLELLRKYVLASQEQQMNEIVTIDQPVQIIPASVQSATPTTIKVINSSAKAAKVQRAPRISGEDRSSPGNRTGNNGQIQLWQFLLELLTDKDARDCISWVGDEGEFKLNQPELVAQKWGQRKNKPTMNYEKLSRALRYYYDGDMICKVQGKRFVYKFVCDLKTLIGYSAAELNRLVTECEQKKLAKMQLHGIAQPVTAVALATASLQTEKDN
To be noted: protein: recombinant; tags: N-terminal GST; dsDNA, one strand shown. The essentials: as §1

For another assay, the target named is T4, ERG (Homo sapiens, UniProt P11308 1-479).
T4 sequence: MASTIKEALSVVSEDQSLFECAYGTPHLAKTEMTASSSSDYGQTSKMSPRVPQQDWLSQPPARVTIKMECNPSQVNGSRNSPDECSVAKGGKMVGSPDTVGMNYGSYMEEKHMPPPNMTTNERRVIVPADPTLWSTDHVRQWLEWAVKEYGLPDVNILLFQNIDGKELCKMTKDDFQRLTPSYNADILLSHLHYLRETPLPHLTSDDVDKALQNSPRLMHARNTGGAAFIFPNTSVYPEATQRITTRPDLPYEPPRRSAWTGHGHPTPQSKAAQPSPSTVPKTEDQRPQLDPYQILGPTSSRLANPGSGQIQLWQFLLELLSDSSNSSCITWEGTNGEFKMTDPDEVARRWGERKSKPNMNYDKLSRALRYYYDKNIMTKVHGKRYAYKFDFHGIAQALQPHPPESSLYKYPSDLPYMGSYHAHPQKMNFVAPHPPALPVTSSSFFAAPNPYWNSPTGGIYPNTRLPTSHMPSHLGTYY
The settings on record: protein: recombinant; tags: N-terminal GST; dsDNA, one strand shown. The essentials:
as §1

Another assay has as its target ELF1 (Homo sapiens, UniProt P32519 1-619). To be noted: protein: recombinant; tags: N-terminal GST; dsDNA, one strand shown. The essentials: as §1
Another assay has as its target T5, EHF (Homo sapiens, UniProt Q9NZC4 1-300).
T5 sequence: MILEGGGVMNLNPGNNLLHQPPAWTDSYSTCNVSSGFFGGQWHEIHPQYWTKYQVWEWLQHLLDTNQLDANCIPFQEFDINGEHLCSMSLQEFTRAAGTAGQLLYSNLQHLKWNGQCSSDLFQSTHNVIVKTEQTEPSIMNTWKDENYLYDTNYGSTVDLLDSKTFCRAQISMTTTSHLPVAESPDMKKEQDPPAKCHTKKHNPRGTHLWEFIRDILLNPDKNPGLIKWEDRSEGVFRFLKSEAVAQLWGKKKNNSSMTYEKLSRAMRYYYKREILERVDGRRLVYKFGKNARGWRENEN
The settings on record: protein: recombinant; tags: N-terminal GST; dsDNA, one strand shown. The essentials:
as §1

In the next assay the target is SPI1 (Homo sapiens, UniProt P17947 1-270). To be noted: protein: recombinant; tags: N-terminal GST; dsDNA, one strand shown. The essentials:
as §1

The target of a further assay is SPIB (Homo sapiens, UniProt Q01892 1-262). To be noted: protein: recombinant; tags: N-terminal GST; dsDNA, one strand shown. The essentials: as §1
The target of a further assay is T6, FEV (Homo sapiens, UniProt Q99581 1-238).
T6 sequence: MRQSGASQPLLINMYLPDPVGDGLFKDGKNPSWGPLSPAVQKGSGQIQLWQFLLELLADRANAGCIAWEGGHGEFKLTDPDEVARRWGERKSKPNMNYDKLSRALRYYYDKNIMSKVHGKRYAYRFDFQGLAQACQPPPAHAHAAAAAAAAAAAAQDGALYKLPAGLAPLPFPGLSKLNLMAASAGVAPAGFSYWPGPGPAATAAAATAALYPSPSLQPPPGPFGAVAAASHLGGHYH
To be noted: protein: recombinant; tags: N-terminal GST; dsDNA, one strand shown. The method, boiled down: as §1

The target of another assay is ETV5 (Homo sapiens, UniProt P41161 1-510). To be noted: protein: recombinant; tags: N-terminal GST; dsDNA, one strand shown. The method, boiled down:
as §1

The next assay concerns the target HSF1 (Homo sapiens, UniProt Q00613 1-529). To be noted: protein: recombinant; tags: N-terminal GST; chain copies: 3; dsDNA, one strand shown. The method, boiled down: as §1
The next assay concerns the target T7, SPIC (Homo sapiens, UniProt Q8N5J4 1-248).
T7 sequence: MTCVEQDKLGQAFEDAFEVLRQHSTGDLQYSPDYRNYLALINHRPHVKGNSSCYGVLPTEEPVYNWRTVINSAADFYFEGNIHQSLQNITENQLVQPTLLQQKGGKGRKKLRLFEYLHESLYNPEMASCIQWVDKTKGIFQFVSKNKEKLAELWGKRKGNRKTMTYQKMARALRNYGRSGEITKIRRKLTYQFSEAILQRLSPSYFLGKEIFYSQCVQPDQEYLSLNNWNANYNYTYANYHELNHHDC
To be noted: protein: recombinant; tags: N-terminal GST; dsDNA, one strand shown. The method, boiled down:
as §1

In another assay the target is ELF4 (Homo sapiens, UniProt Q99607 1-663). To be noted: protein: recombinant; tags: N-terminal GST; dsDNA, one strand shown. The method, boiled down:
as §1

The target of a further assay is T8, ELK4 (Homo sapiens, UniProt P28324-2 1-405).
T8 sequence: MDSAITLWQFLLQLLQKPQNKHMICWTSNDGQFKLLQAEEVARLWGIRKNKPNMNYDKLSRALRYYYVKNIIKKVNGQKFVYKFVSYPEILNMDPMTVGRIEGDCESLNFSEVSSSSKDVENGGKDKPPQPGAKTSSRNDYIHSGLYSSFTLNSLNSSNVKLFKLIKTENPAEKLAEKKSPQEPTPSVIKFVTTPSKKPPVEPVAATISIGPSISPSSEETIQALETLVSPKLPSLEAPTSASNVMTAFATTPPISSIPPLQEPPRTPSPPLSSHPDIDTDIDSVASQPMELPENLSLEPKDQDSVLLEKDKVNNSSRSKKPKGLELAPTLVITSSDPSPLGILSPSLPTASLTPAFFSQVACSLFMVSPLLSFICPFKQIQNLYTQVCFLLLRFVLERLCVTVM
To be noted: protein: recombinant; tags: N-terminal GST; dsDNA, one strand shown. The essentials: as §1

In the next assay the target is T9, ETV2 (Homo sapiens, UniProt O00321 1-342).
T9 sequence: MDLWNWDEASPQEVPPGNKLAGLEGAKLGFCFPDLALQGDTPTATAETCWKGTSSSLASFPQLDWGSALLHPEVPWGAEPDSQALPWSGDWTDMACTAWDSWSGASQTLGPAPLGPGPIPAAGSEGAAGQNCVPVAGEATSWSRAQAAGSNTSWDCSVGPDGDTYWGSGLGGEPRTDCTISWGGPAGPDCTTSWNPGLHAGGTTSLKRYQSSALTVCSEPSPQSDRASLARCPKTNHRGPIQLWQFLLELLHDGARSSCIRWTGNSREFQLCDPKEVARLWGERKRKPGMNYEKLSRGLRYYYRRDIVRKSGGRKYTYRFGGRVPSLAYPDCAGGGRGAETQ
The settings on record: protein: recombinant; tags: N-terminal GST; dsDNA, one strand shown. The essentials: as §1

Another assay concerns the target T10, ELF3 (Homo sapiens, UniProt P78545 1-371).
T10 sequence: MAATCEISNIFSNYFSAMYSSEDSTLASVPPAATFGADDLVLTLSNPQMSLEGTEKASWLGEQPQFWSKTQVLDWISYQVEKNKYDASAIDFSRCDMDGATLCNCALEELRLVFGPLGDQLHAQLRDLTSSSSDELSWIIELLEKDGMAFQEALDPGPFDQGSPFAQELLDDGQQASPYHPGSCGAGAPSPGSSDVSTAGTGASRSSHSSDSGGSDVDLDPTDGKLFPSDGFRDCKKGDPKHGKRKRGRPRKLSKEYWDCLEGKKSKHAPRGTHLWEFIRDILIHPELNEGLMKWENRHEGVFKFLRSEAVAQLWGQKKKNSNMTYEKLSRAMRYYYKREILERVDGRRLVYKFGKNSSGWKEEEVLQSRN
To be noted: protein: recombinant; tags: N-terminal GST; dsDNA, one strand shown. The method, boiled down: as §1

The target in another assay is CRX (Homo sapiens, UniProt O43186 1-299). To be noted: protein: recombinant; tags: N-terminal GST; dsDNA, one strand shown. The method, boiled down:
as §1

Another assay has as its target ETV1 (Homo sapiens, UniProt P50549 1-477). The settings on record: protein: recombinant; tags: N-terminal GST; dsDNA, one strand shown. The essentials:
as §1

Sequence of ETV1 (P50549 whole entry): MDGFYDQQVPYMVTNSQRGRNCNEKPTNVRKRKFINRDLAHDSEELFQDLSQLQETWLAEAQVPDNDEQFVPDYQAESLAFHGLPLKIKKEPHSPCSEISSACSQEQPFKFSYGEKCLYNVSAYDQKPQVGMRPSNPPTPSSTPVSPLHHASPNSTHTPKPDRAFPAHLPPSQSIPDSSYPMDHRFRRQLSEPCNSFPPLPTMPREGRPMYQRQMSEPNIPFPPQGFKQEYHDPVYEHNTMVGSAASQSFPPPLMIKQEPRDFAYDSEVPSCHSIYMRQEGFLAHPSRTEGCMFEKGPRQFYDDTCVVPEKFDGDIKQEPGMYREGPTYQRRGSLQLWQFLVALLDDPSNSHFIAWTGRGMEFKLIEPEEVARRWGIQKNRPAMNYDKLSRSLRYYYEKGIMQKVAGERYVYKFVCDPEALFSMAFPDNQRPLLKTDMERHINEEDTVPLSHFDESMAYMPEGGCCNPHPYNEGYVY
Sequence of ELF4 (Q99607 whole entry): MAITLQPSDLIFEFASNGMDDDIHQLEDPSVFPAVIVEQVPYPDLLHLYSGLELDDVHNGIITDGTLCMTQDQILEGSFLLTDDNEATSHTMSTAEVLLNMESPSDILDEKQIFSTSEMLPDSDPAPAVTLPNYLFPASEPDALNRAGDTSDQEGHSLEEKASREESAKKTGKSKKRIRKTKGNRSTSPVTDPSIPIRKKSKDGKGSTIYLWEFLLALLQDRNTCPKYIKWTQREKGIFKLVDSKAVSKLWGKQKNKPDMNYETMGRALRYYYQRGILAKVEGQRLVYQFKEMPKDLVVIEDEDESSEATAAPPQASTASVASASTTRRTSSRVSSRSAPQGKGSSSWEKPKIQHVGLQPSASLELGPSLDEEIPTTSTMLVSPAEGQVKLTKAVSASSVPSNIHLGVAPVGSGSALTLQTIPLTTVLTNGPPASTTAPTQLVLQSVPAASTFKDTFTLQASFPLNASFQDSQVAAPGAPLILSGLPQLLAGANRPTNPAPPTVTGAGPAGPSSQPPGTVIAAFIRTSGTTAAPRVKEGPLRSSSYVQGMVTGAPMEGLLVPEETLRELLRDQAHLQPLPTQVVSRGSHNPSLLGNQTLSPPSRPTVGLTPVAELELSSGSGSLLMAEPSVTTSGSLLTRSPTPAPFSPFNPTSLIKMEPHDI
Sequence of ELF1 (P32519 whole entry): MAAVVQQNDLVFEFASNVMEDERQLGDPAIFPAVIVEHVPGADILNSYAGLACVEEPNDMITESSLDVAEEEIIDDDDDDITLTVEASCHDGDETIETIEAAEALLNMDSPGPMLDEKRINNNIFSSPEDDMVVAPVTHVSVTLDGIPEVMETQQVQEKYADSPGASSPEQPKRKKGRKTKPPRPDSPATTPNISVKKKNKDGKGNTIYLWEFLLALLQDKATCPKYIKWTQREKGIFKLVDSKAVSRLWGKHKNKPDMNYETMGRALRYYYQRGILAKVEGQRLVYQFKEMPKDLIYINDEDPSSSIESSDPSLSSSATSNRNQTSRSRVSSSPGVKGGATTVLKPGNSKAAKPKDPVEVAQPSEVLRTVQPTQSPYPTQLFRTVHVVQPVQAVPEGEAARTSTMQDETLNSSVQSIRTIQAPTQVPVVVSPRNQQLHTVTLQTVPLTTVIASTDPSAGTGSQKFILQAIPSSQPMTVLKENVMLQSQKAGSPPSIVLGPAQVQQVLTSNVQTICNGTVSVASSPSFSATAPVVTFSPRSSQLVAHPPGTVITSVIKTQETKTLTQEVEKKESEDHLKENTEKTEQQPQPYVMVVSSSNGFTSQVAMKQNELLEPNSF
Sequence of SPIB (Q01892 whole entry): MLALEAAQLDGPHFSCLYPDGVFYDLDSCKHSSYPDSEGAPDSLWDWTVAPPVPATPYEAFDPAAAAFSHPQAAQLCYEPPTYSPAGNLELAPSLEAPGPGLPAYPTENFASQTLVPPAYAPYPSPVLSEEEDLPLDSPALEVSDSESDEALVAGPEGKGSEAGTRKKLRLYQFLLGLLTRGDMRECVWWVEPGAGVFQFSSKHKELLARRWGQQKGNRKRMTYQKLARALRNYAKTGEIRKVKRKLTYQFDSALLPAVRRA
Sequence of HSF1 (Q00613 whole entry): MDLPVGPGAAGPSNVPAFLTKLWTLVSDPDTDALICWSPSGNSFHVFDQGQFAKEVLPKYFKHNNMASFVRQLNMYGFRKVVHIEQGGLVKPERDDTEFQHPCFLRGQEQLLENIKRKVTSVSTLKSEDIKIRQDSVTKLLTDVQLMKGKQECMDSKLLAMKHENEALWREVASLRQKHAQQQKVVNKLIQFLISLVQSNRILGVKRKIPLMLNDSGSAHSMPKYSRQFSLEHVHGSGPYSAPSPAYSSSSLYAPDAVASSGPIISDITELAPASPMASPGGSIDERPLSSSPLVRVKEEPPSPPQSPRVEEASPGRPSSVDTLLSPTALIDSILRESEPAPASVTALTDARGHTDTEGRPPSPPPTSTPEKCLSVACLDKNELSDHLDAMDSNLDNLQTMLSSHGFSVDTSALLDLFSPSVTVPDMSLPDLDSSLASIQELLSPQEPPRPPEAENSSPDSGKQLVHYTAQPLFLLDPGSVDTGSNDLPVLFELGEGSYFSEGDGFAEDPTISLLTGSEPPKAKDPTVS
Sequence of CRX (O43186 whole entry): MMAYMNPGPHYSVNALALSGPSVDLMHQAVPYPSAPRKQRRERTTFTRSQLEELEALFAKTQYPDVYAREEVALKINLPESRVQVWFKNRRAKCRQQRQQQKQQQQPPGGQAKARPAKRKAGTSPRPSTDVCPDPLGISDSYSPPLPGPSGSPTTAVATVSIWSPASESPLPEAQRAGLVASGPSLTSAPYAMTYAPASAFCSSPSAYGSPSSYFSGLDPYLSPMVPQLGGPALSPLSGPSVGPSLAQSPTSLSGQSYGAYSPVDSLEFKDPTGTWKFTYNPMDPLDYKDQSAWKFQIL
Sequence of ETV5 (P41161 whole entry): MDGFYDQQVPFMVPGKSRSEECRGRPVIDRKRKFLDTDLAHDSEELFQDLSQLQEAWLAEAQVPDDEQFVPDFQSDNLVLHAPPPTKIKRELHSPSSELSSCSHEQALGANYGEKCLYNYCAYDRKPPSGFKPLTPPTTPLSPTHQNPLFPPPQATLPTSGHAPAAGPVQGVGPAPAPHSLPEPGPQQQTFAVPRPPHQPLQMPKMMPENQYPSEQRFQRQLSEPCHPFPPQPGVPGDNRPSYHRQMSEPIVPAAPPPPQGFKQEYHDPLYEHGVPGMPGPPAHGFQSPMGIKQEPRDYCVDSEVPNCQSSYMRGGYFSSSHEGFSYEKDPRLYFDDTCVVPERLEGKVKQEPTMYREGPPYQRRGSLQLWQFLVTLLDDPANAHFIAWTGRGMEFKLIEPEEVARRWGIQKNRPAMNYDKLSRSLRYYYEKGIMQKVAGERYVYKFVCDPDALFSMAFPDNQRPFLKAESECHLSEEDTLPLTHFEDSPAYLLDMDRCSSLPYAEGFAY

Turning to ATAGCT, the binding signal is 1.13 fold enrichment (6-mer frequency, TF over GST control) with FLI1; 1.08 fold enrichment (6-mer frequency, TF over GST control) with ELK1; 1.2 fold enrichment (6-mer frequency, TF over GST control) with GABPA; 1.07 fold enrichment (6-mer frequency, TF over GST control) with ERG; 1.19 fold enrichment (6-mer frequency, TF over GST control) with ELF1; 1.25 fold enrichment (6-mer frequency, TF over GST control) in the assay with EHF. The binding signal in the assay with SPI1 was 1.17 fold enrichment (6-mer frequency, TF over GST control); with SPIB it was 1.09 fold enrichment (6-mer frequency, TF over GST control); with FEV, 1.16 fold enrichment (6-mer frequency, TF over GST control); with ETV5 it was 1.2 fold enrichment (6-mer frequency, TF over GST control); with HSF1, 1.06 fold enrichment (6-mer frequency, TF over GST control); in the assay with SPIC it was 1.15 fold enrichment (6-mer frequency, TF over GST control). The binding signal with ELF4 was 1.07 fold enrichment (6-mer frequency, TF over GST control); in the assay with ELK4, 1.25 fold enrichment (6-mer frequency, TF over GST control); with ETV2, 1.27 fold enrichment (6-mer frequency, TF over GST control); with ELF3 it was 1.26 fold enrichment (6-mer frequency, TF over GST control); with CRX, 1.26 fold enrichment (6-mer frequency, TF over GST control); with ETV1, 1.11 fold enrichment (6-mer frequency, TF over GST control).
